Data on 6 molecules can be found in PubChem BioAssay (Tox21).

Inconclusive results are not listed. Where a structure was tested more than once in an assay, its records may differ in their call. Activity calls are given as the source filed them. Unless noted, the call rests on the fitted dose curve; in most records, active means well fitted curve in the direction sought with a large enough effect in the repeat runs; inconclusive means weak or mixed curves; inactive means no such curve, though single readings can be large; an effect the other way counts as inactive or inconclusive.

The target of assay [1] is Progesterone receptor (Homo sapiens) (UniProt P06401). The assay is described as follows: qHTS assay to identify small molecule agonists of the progesterone receptor (PR) signaling pathway (AID 1346784; calls by dose curve; further: nearly all actives have a fitted effect of over 30% in size). The essentials: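 The screen uses PR-UAS-bla HEK 293T cells in charcoal-stripped serum (2%). Compounds are applied for 16 hr at 37C after a 6 hr pre-incubation, and reporter activity is detected with a FRET beta-lactamase substrate after 2 hr at room temperature.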

The target is the same in assay [2]. The assay is described as follows: qHTS assay to identify small molecule antagonists of the progesterone receptor (PR) signaling pathway (AID 1346795; active means well fitted inhibition curve with a large enough effect in the signal ratio in the repeat runs, not every such curve was filed as active; the % refers to the signal ratio). The essentials:
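After 6 hr plating at 37C in 2% stripped-serum medium, PR-UAS-bla HEK293T cells got compounds, then 1 nM R5020. Sixteen hours later, LiveBLAzer substrate was applied for 2 hr at room temperature and fluorescence was recorded.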

The nature of assay [3]: qHTS assay to identify small molecule antagonists of the progesterone receptor (PR) signaling pathway - cell viability counter screen (AID 1346798). Further: series mostly up to about 92 µM; nearly all actives have a fitted effect of over 50% in size. In short, it runs like this:
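Viability was determined by ATP-based luminescence (CellTiter-Glo) in PR-UAS-bla HEK293T cells cultured in 2% charcoal-stripped serum and incubated 16 hr with compounds under R5020 stimulation.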

A short description of assay [4]: qHTS assay to identify small molecule agonists of the progesterone receptor (PR) signaling pathway - cell viability counter screen (AID 1346799; calls by dose curve; further: nearly all actives have a fitted effect of over 45% in size). In short, it runs like this:
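Viability was scored by ATP luminescence (CellTiter-Glo, 30 min, room temperature) in the same wells used for the reporter readout, after 16 hr compound exposure of PR-UAS-bla HEK293T cells.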
Background: In qHTS, concentration-response curves come from the screen itself.

A short description of assay [5]: qHTS assay to identify small molecule antagonists of the TGF-beta/Smad signaling pathway - cell viability counter screen (AID 1346824). Further: nearly all actives have a fitted effect of over 50% in size. In short, it runs like this: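 Cytotoxicity counter-screen run in the same wells as the beta-lactamase Smad reporter read: CellTiter-Glo luminescence after 30 min at room temperature. HEK 293T SBE-bla cells had 5 hr compound exposure at 37 C with TGF-beta1 (0.25 ng/mL stock).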

Assay [6] can be described thus: qHTS assay to identify small molecule agonists of the TGF-beta/Smad signaling pathway - cell viability counter screen (AID 1346829). Further: top concentration of the series differs between compounds; nearly all actives have a fitted effect of over 45% in size. The essentials:
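CellTiter-Glo luminescence readout; SBE-bla HEK 293T cells, overnight plating, compound 5 hr at 37 C/5% CO2, then bla substrate 2 hr RT, then CellTiter-Glo 30 min RT.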

Assay [7] is described as follows: qHTS assay to identify small molecule agonists of the TGF-beta/Smad signaling pathway (AID 1346859; active means well fitted activation curve with a large enough effect in the signal ratio in the repeat runs, not every such curve was filed as active; the % refers to the signal ratio; further: series mostly up to about 77 µM). In short, it runs like this: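 Dual-wavelength fluorescence (460/530 nm emission) quantified beta-lactamase expression under the Smad binding element in HEK 293T cells following 5 hr compound treatment at 37 C.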
Assay [8] can be described thus: Caspase-3/7 induction in HepG2 cells by small molecules, qHTS assay (AID 1346978). Further: nearly all actives have a fitted effect of over 15% in size. In short, it runs like this:
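Caspase-3/7 induction was measured by Caspase-Glo 3/7 luminescence (30 min, room temperature) after a 17 hr compound exposure of wild-type HepG2 cells seeded at 2,000 per well and pre-incubated 5 hr.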

Assay [9] in a line: Caspase-3/7 induction in CHO-K1 cells by small molecules, qHTS cell viability counter screen (AID 1346979). Further: nearly all actives have a fitted effect of over 35% in size. Further: potency means the concentration at half of the fitted maximal effect. The essentials: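 Seeding: 1,500 CHO-K1 cells/well. Rest: 5hr, 37C. Treatment: compounds in DMSO, 16hr. Read: CellTiter-Fluor, 1hr, fluorescence.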
Assay [10] in a line: Caspase-3/7 induction in CHO-K1 cells by small molecules, qHTS assay (AID 1346980). Further: nearly all actives have a fitted effect of over 15% in size. The essentials:
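Luminescent Caspase-Glo 3/7 read (30min, room temperature) quantified apoptosis induction. Cells were wild-type CHO-K1, treated with compound for 17hr at 37 C and 5% CO2.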

The nature of assay [11]: Caspase-3/7 induction in HepG2 cells by small molecules, qHTS cell viability counter screen (AID 1346981). Further: series mostly up to about 92 µM; nearly all actives have a fitted effect of over 30% in size. In short, it runs like this:
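Counter screen for cytotoxicity: HepG2 exposed 16 hr to compounds, then CellTiter-Fluor viability signal (fluorescence, 1 hr reagent incubation).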

Assay [12] concerns the target Thyrotropin-releasing hormone receptor (Homo sapiens) (UniProt P34981). In words: qHTS assay to identify small molecule antagonists of the thyrotropin-releasing hormone receptor (TRHR) signaling pathway (AID 1346877; active means well fitted inhibition curve with a large enough effect in the repeat runs, not every such curve was filed as active; further: series mostly up to about 51 µM). In short, it runs like this: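 In this cell-based calcium flux format, HEK293 cells expressing TRHR received test compound for 5 min before the agonist TRH (1 nM final). Dye loading lasted 2 h at 37 °C.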

For assay [13] the target is unchanged. The assay is described as follows: qHTS assay to identify small molecule agonists of the thyrotropin-releasing hormone receptor (TRHR) signaling pathway (AID 1346891; calls by dose curve; further: series mostly up to about 58 µM). The essentials:
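Kinetic fluorescence (3 min, 1 s intervals) reported intracellular calcium after compound transfer onto TRHR-Hek293 cells pre-loaded with dye for 2 h at 37 °C.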

The nature of assay [14]: Human pregnane X receptor (PXR) small molecule agonists, qHTS cell viability counter screen (AID 1346977). Further: nearly all actives have a fitted effect of over 50% in size. In short, it runs like this:
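HepG2 cells stably carrying the PXR-Luc reporter are cultured with 5% charcoal-stripped FBS and treated with compounds for 24hr. CellTiter-Fluor is added at 23hr and fluorescence is read after 1hr.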

Assay [15] addresses Nuclear receptor subfamily 1 group I member 2 (Homo sapiens) (UniProt O75469). In words: Human pregnane X receptor (PXR) small molecule agonists, qHTS assay (AID 1346982). Further: nearly all actives have a fitted effect of over 35% in size. The essentials:
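Luminescence (ONE-Glo, 30 min RT) after 24 hr compound exposure of PXR-Luc HepG2 cells; cells rested 5 hr post-plating in 5% charcoal-stripped FBS medium.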

The target of assay [16] is Cytochrome P450 2D6 (Homo sapiens) (UniProt P10635). In words: Cytochrome P450 Family 2 Subfamily D Member 6 (CYP2D6) small molecule antagonists: luciferase reporter qHTS assay (AID 1671196). Further: nearly all actives have a fitted effect of over 50% in size. Further: potency means the concentration at half of the fitted maximal effect. In short, it runs like this:
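Inhibition of CYP2D6 was gauged by loss of luminescence, since light produced tracks the luciferin generated from a proluciferin substrate. A 10 min room-temperature preincubation preceded 1 h NADPH-supported turnover.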
A general note: A reporter such as luciferase makes a cellular process visible.

The target of assay [17] is Cytochrome P450 2C19 (Homo sapiens) (UniProt P33261). In words: Cytochrome P450 Family 2 Subfamily C Member 19 (CYP2C19) small molecule antagonists: luciferase reporter qHTS assay (AID 1671197). Further: series mostly up to about 120 µM; nearly all actives have a fitted effect of over 65% in size. In short, it runs like this: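 Enzyme-substrate mix with proluciferin substrate (P450-Glo CYP2C19 system) preincubated with compounds 10 min at room temperature; NADPH regeneration solution added, 37C for 1 h; detection reagent stops reaction, luminescence read after 20 min. Ketoconazole positive control.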

Assay [18] has as its target Nuclear receptor subfamily 1 group I member 2 (Rattus norvegicus) (UniProt Q9R1A7). The assay is described as follows: Rat pregnane X receptor (rPXR) activation by small molecules, qHTS assay (AID 1346983). Further: nearly all actives have a fitted effect of over 20% in size. Particulars: rPXR luciferase reporter cells, One-Glo luminescence, 24 h; stronger effect = higher value. In short, it runs like this:
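Luminescent readout (One-Glo luciferase, 30 min room temperature) followed 24 hr compound treatment at 37 C of rPXR cells plated 2,000 per well and preincubated 5hr; qHTS format with compounds delivered in DMSO.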

The target of assay [19] is Nuclear receptor subfamily 1 group I member 2 (Homo sapiens) (UniProt O75469). The assay is described as follows: CYP3A4 induction through human pregnane X receptor (PXR) by small molecules, qHTS assay (AID 1346984). Further: nearly all actives have a fitted effect of over 40% in size. In short, it runs like this:
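DPX-2 reporter cells; 24h cpd, 37C; Luciferin-IPA 3uM final x3h; One-Glo 30 min RT; lumi read.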

Assay [20] shares this target. In words: Human pregnane X receptor (PXR) activation by small molecules, qHTS assay (AID 1346985). Further: nearly all actives have a fitted effect of over 40% in size. The essentials: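 DPX-2 cells (HepG2 co-transfected with a PXR response element and a CYP3A4-promoter luciferase construct) were seeded at 2,000 per well, rested 5 hr at 37C, then exposed to DMSO-dissolved compounds for 24 hr. Activation was read as luciferase luminescence.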
On the % scale 0 is the no-effect control and ±100 the full control effect.

Progesterone receptor (Homo sapiens), sequence (P06401 whole entry, looked up): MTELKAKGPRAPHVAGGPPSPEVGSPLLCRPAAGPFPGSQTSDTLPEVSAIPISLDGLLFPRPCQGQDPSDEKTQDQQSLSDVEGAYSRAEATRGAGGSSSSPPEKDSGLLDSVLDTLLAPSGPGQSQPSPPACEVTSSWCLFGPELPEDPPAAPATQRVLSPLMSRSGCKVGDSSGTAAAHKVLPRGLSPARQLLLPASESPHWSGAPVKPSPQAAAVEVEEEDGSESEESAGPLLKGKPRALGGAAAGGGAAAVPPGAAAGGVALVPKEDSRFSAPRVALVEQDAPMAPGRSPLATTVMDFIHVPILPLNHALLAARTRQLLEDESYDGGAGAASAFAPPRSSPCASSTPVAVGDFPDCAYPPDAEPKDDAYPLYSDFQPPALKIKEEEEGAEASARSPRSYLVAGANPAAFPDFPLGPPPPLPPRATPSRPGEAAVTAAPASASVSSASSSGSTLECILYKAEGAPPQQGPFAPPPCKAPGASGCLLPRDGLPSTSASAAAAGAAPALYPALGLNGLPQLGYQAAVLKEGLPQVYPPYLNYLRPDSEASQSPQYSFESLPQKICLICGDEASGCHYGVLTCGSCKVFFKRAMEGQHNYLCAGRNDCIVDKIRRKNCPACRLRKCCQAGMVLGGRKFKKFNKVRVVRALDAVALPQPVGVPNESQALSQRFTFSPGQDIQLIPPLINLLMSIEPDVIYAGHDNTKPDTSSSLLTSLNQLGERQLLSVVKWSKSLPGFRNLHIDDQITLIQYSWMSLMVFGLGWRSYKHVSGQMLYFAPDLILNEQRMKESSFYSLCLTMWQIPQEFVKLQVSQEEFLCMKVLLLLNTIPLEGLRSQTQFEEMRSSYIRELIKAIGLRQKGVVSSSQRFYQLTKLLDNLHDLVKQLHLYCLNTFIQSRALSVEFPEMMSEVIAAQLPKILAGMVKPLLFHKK
Cytochrome P450 2D6 (Homo sapiens), sequence (P10635 whole entry, looked up): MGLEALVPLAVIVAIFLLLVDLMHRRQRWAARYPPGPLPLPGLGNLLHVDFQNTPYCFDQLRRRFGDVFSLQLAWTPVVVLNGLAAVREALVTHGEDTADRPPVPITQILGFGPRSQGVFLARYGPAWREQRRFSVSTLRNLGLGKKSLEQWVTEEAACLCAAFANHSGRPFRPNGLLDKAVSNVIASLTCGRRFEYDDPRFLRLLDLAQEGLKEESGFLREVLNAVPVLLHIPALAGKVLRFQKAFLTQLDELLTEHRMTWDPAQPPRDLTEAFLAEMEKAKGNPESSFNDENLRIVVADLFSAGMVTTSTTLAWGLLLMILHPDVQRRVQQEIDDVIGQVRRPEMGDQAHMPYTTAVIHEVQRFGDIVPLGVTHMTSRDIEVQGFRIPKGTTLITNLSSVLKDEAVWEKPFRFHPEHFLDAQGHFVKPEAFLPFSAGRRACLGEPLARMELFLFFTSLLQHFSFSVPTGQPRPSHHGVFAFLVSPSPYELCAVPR
Thyrotropin-releasing hormone receptor (Homo sapiens), sequence (P34981 whole entry, looked up): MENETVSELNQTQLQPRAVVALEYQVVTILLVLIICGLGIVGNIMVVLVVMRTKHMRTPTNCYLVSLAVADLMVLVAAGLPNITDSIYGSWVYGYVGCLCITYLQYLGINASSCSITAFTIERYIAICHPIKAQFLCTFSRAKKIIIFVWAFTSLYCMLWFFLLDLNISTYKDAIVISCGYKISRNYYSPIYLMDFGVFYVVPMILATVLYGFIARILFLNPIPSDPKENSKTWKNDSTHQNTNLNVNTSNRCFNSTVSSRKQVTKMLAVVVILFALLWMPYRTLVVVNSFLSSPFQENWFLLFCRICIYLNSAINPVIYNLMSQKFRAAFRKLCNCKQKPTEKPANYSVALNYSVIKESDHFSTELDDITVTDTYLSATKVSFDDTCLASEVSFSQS
Cytochrome P450 2C19 (Homo sapiens), sequence (P33261 whole entry, looked up): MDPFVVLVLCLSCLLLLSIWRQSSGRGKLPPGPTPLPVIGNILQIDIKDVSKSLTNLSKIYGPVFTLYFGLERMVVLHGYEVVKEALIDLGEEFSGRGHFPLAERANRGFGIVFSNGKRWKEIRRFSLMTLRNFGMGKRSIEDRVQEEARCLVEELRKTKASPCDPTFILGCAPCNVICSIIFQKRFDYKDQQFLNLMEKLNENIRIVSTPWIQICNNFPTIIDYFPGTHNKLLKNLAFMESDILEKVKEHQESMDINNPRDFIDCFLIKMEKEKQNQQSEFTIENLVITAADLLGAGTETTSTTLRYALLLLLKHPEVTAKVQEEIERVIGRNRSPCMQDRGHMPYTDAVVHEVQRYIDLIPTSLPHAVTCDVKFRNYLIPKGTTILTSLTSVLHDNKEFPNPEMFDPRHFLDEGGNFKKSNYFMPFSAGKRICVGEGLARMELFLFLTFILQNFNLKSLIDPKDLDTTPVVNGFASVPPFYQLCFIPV
Nuclear receptor subfamily 1 group I member 2 (Homo sapiens), sequence (O75469 whole entry, looked up): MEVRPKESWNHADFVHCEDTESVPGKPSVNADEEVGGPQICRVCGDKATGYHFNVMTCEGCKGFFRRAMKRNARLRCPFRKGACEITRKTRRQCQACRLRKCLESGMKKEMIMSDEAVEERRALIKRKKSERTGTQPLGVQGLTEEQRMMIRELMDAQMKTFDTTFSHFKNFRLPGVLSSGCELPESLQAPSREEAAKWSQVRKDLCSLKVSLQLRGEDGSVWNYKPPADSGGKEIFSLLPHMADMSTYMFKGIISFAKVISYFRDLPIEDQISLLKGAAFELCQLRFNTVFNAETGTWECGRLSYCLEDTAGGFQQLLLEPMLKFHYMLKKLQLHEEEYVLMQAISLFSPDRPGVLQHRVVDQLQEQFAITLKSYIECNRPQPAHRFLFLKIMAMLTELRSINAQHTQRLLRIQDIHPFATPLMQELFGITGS
Nuclear receptor subfamily 1 group I member 2 (Rattus norvegicus), sequence (Q9R1A7 whole entry, looked up): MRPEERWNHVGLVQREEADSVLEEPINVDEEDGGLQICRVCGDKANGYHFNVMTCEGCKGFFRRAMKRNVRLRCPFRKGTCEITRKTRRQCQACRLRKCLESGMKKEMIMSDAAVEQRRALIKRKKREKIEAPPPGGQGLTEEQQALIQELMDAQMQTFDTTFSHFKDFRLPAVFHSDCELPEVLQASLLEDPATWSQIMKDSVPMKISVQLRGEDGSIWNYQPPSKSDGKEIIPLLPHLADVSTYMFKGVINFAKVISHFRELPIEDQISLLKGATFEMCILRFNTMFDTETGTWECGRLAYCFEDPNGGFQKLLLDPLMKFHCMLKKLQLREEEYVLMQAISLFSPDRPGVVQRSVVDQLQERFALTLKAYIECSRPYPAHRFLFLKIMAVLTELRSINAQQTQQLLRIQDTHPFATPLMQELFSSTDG

As for `C=C1C[C@]23C[C@@]1(O)CC[C@H]2[C@@]12C=C[C@H](O)[C@@](C)(C(=O)O1)[C@H]2[C@@H]3C(=O)O`, the Potency entry in assay [1], in assay [2], in [3], in [4], in [5] and in assay [6] was “inactive” each time. Also, the Potency result in assay [7], in [8], in assay [9], in assay [10] and in [11] was “inactive” each time.
For the molecule `CCCOCC(C)O` (stereo not drawn), the Potency entry in assay [1], in assay [2], in assay [3], in assay [4], in assay [5] and in assay [7] was “inactive” each time. Moreover, the Potency entry in [12], in [14], in assay [8], in assay [9], in assay [10] and in assay [11] was “inactive” throughout. Further, the Potency entry in assay [15], in assay [16] and in assay [17] was “inactive” throughout. Moreover, the call in assay [13] was inactive.
With `O=C(Cl)c1ccc(C(=O)Cl)cc1`, the Potency result in [1], in [2], in [3], in assay [4], in assay [5] and in assay [6] was “inactive” in each case. Further, the Potency result in assay [7], in assay [12], in assay [8], in assay [9], in assay [10] and in [11] was “inactive” in each case. Also, the Potency result in assay [15], in assay [16] and in assay [17] was “inactive” each time. Also, the result in assay [13] was inactive.
With `CC1(C)[C@@H](O[C@H]2O[C@H](C(=O)O)[C@@H](O)[C@H](O)[C@H]2O[C@@H]2O[C@H](C(=O)O)[C@@H](O)[C@H](O)[C@H]2O)CC[C@]2(C)[C@H]3C(=O)C=C4[C@@H]5C[C@@](C)(C(=O)O)CC[C@]5(C)CC[C@@]4(C)[C@]3(C)CC[C@@H]12`, the Potency result in assay [1], in [2], in assay [3], in [4], in assay [5] and in assay [6] was “inactive” each time. The Potency entry in assay [7], in assay [14], in assay [8], in [9], in [10] and in assay [11] was “inactive” each time. Further, the Potency entry in [15], in assay [19], in [16] and in assay [17] was “inactive” each time. The max activation in [18] is -0.648% (inactive). Moreover, the result in assay [20] was inactive.
Turning to `Cc1ccc(Cl)cc1`, the Potency entry in [1], in [2], in assay [3], in [4], in assay [5] and in assay [6] was “inactive” each time. The Potency result in assay [7], in [12], in [8], in assay [9], in [10] and in assay [11] was “inactive” each time. Further, the Potency entry in [15] and in assay [17] was “inactive” in each case. Also, in [13], the molecule was called inactive. Also, the Potency in assay [16] is 33.5 µM (active) and inactive.
Consider `CC(=O)C(C)C`, for which the Potency result in assay [1], in assay [2], in assay [3], in assay [4], in [5] and in assay [6] was “inactive” throughout. Moreover, the Potency entry in assay [7], in assay [12], in assay [8], in assay [10], in [11] and in assay [15] was “inactive” in each case. The Potency result in [16] and in assay [17] was “inactive” each time. For the same molecule, the molecule was called inactive in assay [13]. Moreover, the Potency in [9] is 63.4 µM (active) and inactive.
